BAZ2B inh – qHTS Assay for Inhibitors of BAZ2B; Potency, µM (highest dose often 114 µM), inactives show at the top dose activity change, negative = inhibition, usual class: inhibitors; AID 504333, 2011; AlphaScreen BAZ2B-H3K14Ac peptide displacement; 4.4% of 360,000 active; also: % is scaled to controls: 0 for no effect and ±100 for the full control effect; nearly all actives have a fitted effect of over 60% in size
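Complex of BAZ2B and biotin-H3K14Ac (50 nM apiece) forms over 30 min at RT, then faces library compounds up to 110 uM for another 30 min; AlphaScreen beads added, 20 min dark incubation, luminescence read.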
JMJD2A Tudor – qHTS Assay for Inhibitors of JMJD2A-Tudor Domain | Lysine-specific demethylase 4A (Homo sapiens), O75164 | AlphaScreen JMJD2A-Tudor / H3K4me3 peptide binding | Potency, µM (titrated, usually from 114 µM), for the others: at the top dose activity change, negative = inhibition, hits mostly inhibitors | 4.4% of 390,000 active; also: % is scaled to controls: 0 for no effect and ±100 for the full control effect; nearly all actives have a fitted effect of over 50% in size
HP1b chromo inh – HTS for Inhibitors of HP1-beta Chromodomain Interactions with Methylated Histone Tails; Chromobox protein homolog 1 (Homo sapiens), P83916; AlphaScreen HP1-beta / biotin-H3K9me3 peptide binding; 0.56% of 390,000 active; AID 540317, 2011; Potency, µM (highest dose often 114 µM), without a hit: at the top dose activity change, negative = inhibition, most hits filed as inhibitors; also: nearly all actives have a fitted effect of over 70% in size
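HP1-beta protein (50 nM final) preincubated 30 min at room temperature with biotinylated H3(1-18)K9me3 peptide (50 nM) in PBS pH 7.4, 0.01% Tween-20, then compound added for 30 min. AlphaScreen streptavidin donor/nickel chelate acceptor beads (10 ug/mL final), 30 min dark, luminescence read.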
12-LOX inh – Primary qHTS assay for inhibitors of human arachidonate 12S-lipoxygenase (ALOX12): Round 2. Polyunsaturated fatty acid lipoxygenase ALOX12 (Homo sapiens), P18054. purified 12hLO, xylenol orange hydroperoxide absorbance. Potency, µM (titrated, usually from 108 µM), for the others: at the top dose activity change, negative = inhibition, usual class: inhibitors. 1.1% of 580,000 active. AID 1671190, 2021; also: % is scaled to controls: 0 for no effect and ±100 for the full control effect
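Purified human 12hLO (150 nM final) in 25 mM Hepes, 0.01% Triton X-100, pH 7.0 was preincubated 15 min at room temperature with compound. Then 40 uM arachidonic acid was added, 30 min. Hydroperoxide was read by Fe-XO absorbance ratio 573/405 nm.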
PLK1 PBD inh – qHTS for Inhibitors of PLK1-PDB (polo-like kinase 1 - polo-box domain): Primary Screen; Serine/threonine-protein kinase PLK1 (Homo sapiens), P53350; Plk1 PBD binding of FITC phosphopeptide, fluorescence polarization; Potency, µM, inactives show max response, negative = inhibition, usual class: inhibitors; 2.8% of 360,000 active; also: series mostly up to about 57 µM; % is scaled to controls: 0 for no effect and ±100 for the full control effect; nearly all actives have a fitted effect of over 65% in size
G9a inh – qHTS Assay for Inhibitors of Histone Lysine Methyltransferase G9a. G9a H3K9 monomethylation, AlphaScreen, 2 h. Potency, µM (series often up to 102 µM), for inactives: at the highest dose activity, negative = inhibition, most hits filed as inhibitors. 8.8% of 350,000 active. AID 504332, 2011; also: % is scaled to controls: 0 for no effect and ±100 for the full control effect; nearly all actives have a fitted effect of over 75% in size
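AlphaScreen read-out: biotin-H3K9 peptide (500 nM) methylation by 20 nM enzyme with 20 uM SAM, 2 h at room temperature after 15 min compound preincubation; anti-monomethyl H3K9 antibody plus donor/acceptor beads, 10 min dark.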
* marks the source's active call; other numbers are inactive results; ? = inconclusive; / = not tested or not shown; [ ] = another dose, or the depositor's remark. A selection: hits, their analogues and other compounds. The true share with any hit is near 9%. Calls follow the shape of the dose curve; as a rule, active = well fitted curve in the direction sought with a large enough effect; inconclusive = small, poorly fitted or top-dose-only effect, or another doubt; inactive = no such curve, though single readings can be large; an effect the other way counts as inactive or inconclusive. Potency is read from the fitted curve at half-maximal effect.

SMILES	BAZ2B inh	JMJD2A Tudor	HP1b chromo inh	12-LOX inh	PLK1 PBD inh	G9a inh
CCN(c1ccccc1)S(=O)(=O)c1ccc(Cl)c(NC(=O)COC(=O)C2CC2C)c1 (configuration not stated)	/	2%	5%	-24%	-6%	7%
CN1CC(=O)N(CC(=O)Nc2ccc(Cl)c(C(F)(F)F)c2)c2ccccc2C1=O	4%	-19%	31%	-5%	/	7%[59 µM]
COc1ccc(OC)c(S(=O)(=O)NC2CCCCNC2=O)c1 (configuration not stated)	-12%	-15%	13%	/	9%	0%
CCOc1ccc(N2C(=O)CC(NC3CCN(C(=O)c4cccc(Cl)c4)CC3)C2=O)cc1 (configuration not stated)	-34%	-10%	59%	?	1%	?
CC1CCN(S(=O)(=O)c2ccc(NC(=O)CN3CCCC3)cc2)CC1	71µM*	4µM*	-26%	?	6%	10µM*
Cc1ccccc1Nc1nc(-c2sc(NC(=O)c3cccc(Cl)c3)nc2C)cs1	89µM*	/	/	/	/	22µM*
Cc1cc(C(=O)OCC(=O)NCc2ccccc2)c2ccccc2n1	/	-18%	16%	-12%	-13%	/
CCOC(=O)C1CCN(C2=NC(=O)/C(=C/c3ccc(OC)c(OC)c3)S2)CC1	-22%	-21%	0%	0%	-26%	40µM*
S=C(Nc1ccc2nc(-c3ccccn3)c(-c3ccccn3)nc2c1)N1CCOCC1	-25%	-12%	24%	-14%	-10%	-12%
CCOc1ccc(OCCC(=O)OCC(=O)Nc2cc(OCC)c(N3CCOCC3)cc2OCC)cc1	?	?	?	-10%	-2%	35µM*
O=C(COC(=O)c1cc[n+]([O-])cc1)Nc1ccc(Cl)cc1[N+](=O)[O-]	?	-7%	25%	-10%	4%	-21%
FC(F)(F)c1n[nH]c(=S)n1/N=C/c1ccco1	-8%	?	28%	-18%	-8%	3.5µM*
CSCc1nc2sc(C(=O)Nc3nc(C)cs3)c(C)c2c(=O)[nH]1	?	-14%	36%	32%	8%	45µM*
O=C1/C(=C/c2ccccn2)SC(=S)N1NS(=O)(=O)c1ccccc1	-20%	-32%	-4%	-18%	-16%	?
CNc1ccc(C(=O)c2ccccc2C(=O)O)cc1[N+](=O)[O-]	-24%	?	28%	-4%	-13%	-35%
COc1cc(CNC(=O)CCCC(=O)c2ccccc2)cc(OC)c1OC	-3%	-29%	28%	0%	24µM*	10%[12.7 µM]
Cc1ccc2nc(SCC(=O)Nc3ccc4[nH]c(=O)[nH]c4c3)[nH]c2c1	-22%	-25%	4%	3%	-26%	7.9µM*

Assay outcomes as filed in PubChem.
